In PubChem BioAssay (NCI) one finds growth data, which are given here for 13 compounds.

The structures appear in SMILES notation. About 83,000 compounds went through this panel and 20% of them were active in at least one assay; those are over-represented in the sample as a whole.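 48-hour exposure, single concentration, 96-well plates; percent growth endpoint where 0 means no net growth. Active: below 10.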 A number with no mark means an inactive call. Calls of active or inactive are those of the source.

Holding throughout (test): NCI-60 one-dose screen, 48 h (100 = growth as untreated, 0 = no growth, -100 = all killed)
Holding throughout (settings): 10 µM unless noted

Test [1] has as its system NCI-H23 lung.
Test [2] deals with NCI-H226 lung.
The test system of test [3] is NCI-H322M lung.
Test [4] concerns HOP-62 NSCLC.
Test [5] concerns NCI-H460 lung.
In test [6] the test system is HOP-92 NSCLC.
Test [7] concerns NCI-H522 lung.
The subject of test [8] is A549/ATCC NSCLC.
Test [9] deals with 786-0 renal.
Test [10] has as its system COLO 205 colon.

Regarding `CCCSc1nc(N)nc2nc[nH]c12`, the growth was 97.5% in [1]; 103% in test [2]; 161% in [3]; 95.7% in test [4]; 106% in test [5]; 91.9% in [6]. Besides, the growth in [7] is 88.4%; in test [8], 105%; in test [9], 97.5%; in test [10] it was 113%.

As to `Cc1cc(C)c(-c2cc(O)c(-c3c(C)cc(C)cc3C)cc2O)c(C)c1`, the growth in test [1] is 34.9%; in [2], 64.4%; in test [3] it was 68.6%; in [4] it was 47.2%; in [5] it was 16.9%; in [6] it was 94.3%. The growth in test [7] was -12.7% (active); in [8], 47.6%; in [9], 30.4%; in [10] it was -12.8% (active).

On to `CCN(CC)CCCC(C)Nc1ccnc2cc(Cl)c(SCc3ccccc3)cc12` (stereo not given), for which the growth in [1] is -17.1% (active); in test [2] it was 24.2%; in test [3], -28.9% (active); in test [4] it was -72.2% (active); in [5], -54.9% (active); in test [6], -43.1% (active). Further, the growth in test [7] is -69.6% (active); in [8], -23.1% (active); in test [9], -93.3% (active); in test [10] it was -89.5% (active).

For the compound `COc1ccc(-c2cc(-c3ccc(Cl)cc3)nc(SCCCCCCC(=O)NO)n2)cc1`, the growth in test [1] is 8.94% (active); in test [2] it was 19.7%; in test [3], 39.5%; in [4] it was 7.61% (active); in test [5], 14.9%; in [6] it was 23.7%. Also, the growth in test [7] was 10.4%; in test [8], 13%; in [9] it was 27.4%; in [10] it was 35.6%.

As for `CCOC(=O)CCC[P+](c1ccccc1)(c1ccccc1)c1ccccc1`, the growth was 87.9% in test [1]; 108% in test [2]; 96.4% in [3]; 99.8% in test [4]; 82.2% in test [5]; 71.4% in test [6]. Besides, the growth in [7] was 63.1%; in [8] it was 90.7%; in test [9] it was 101%; in test [10] it was 71.6%.

As for `CN(C)CCOc1ccc(/C(=C(/CCCl)c2ccccc2)c2ccccc2)cc1`, the growth in [1] is 28.5%; in [2] it was 59.1%; in test [3] it was 37.1%; in test [4], -18.8% (active); in test [5] it was -73.3% (active); in test [6], -4.94% (active). The growth in test [7] is 10.8%; in [8], 26.4%; in test [9], -28.5% (active); in test [10], -93.6% (active).

On to `NC1=NC(=O)NC1(c1ccccc1)c1ccccc1`, for which the growth in test [1] was 91.9%; in test [2], 99%; in test [3] it was 99.2%; in test [4], 95.6%; in test [5] it was 108%; in test [6], 85.3%. The growth was 95.1% in test [7], 93.3% in test [8], 135% in test [9] and 103% in test [10].

Turning to `O=C(Nc1cc(-c2cccnc2)nc(NCCCN2CCOCC2)n1)c1cc(Br)cc(C(F)(F)F)c1`, the growth was 80.9% in test [1]; 73.8% in [2]; 58.2% in [3]; 69.4% in test [4]; 56% in test [5]; 34.6% in [6]. The growth in test [7] is 60.2%; in test [8], 67.9%; in [9] it was 51.8%; in test [10], 1.11% (active).

For the compound `O=C1Nc2ccccc2/C1=C/C(=O)c1ccc(N2CCCCC2)cc1`, the growth in test [1] is 75.7%; in test [2] it was 86.7%; in test [3], 96.6%; in test [4], 102%; in test [5], 77.9%; in test [6] it was 56.7%. The growth in test [7] is 61.7%; in [8], 95.1%; in test [9] it was 98.7%; in test [10], 74.6%.

`O=C(NCCO)c1cccnc1`: the growth is 102% in test [1]; 92.7% in test [2]; 95.9% in test [3]; 91.9% in test [4]; 98.9% in [5]; 82.7% in test [6]. For the same compound, the growth in test [7] was 73%; in test [8], 88.5%; in [9], 97%; in [10] it was 105%.

As to `Cc1cc(C)c(S(=O)(=O)/N=c2/n(-c3ccccc3)nc3n2CCN3C2=NCCN2)c(C)c1`, the growth was 86.7% in [1]; 89% in [2]; 87.1% in test [3]; 86.8% in test [4]; 71.8% in [5]; 63.9% in test [6]. For the same compound, the growth in [7] is 103%; in test [8] it was 79.9%; in test [9], 89.1%; in test [10] it was -28.9% (active).

Regarding `C=C(C)[C@@H]1CC[C@]2(C(=O)OC)CC[C@]3(C)[C@H](CC[C@@H]4[C@@]5(C)CC/C(=N\OCCC(=NCCC#N)NOCCC#N)C(C)(C)[C@@H]5CC[C@]43C)[C@@H]12`, the growth is 21.8% [100 µM] in test [1]; 2.42% [100 µM] (active) in test [2]; 46.1% [100 µM] in test [3]; 32.5% [100 µM] in [4]; 4.22% [100 µM] (active) in test [5]; -15% [100 µM] (active) in test [6]. The growth was 13.4% [100 µM] in test [7], 15.8% [100 µM] in test [8], -11.5% [100 µM] (active) in test [9] and 17.6% [100 µM] in test [10].

For the compound `O=C(Nc1ccc(Oc2ccc(F)cc2)c(Cl)c1)c1cccnn1`, the growth is 62.3% in test [1]; 55% in test [2]; 87.6% in test [3]; 84.2% in test [4]; 76.8% in test [5]; 66.5% in test [6]. Moreover, the growth in test [7] is 61.8%; in test [8] it was 65.5%; in test [9] it was 105%; in [10], 112%.
